# Experimental data: PubChem BioAssay AID493131 (Broad Institute, 2011)
# The whole screen tested about 340,000 compounds, of which about 3,300 (0.97%) were called active. The full list was thinned out, with actives kept by preference. Unmarked numbers belong to inactive results.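 The calls were made as follows: active = mean activation above about 17%, with every replicate also reaching it (limit read from the data, passing the limit was not always enough); inconclusive = only one of the two conditions met; inactive = the rest.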
# Target: Protein FosB (Mus musculus) (UniProt P13346)
# Sequence (P13346 whole entry, looked up): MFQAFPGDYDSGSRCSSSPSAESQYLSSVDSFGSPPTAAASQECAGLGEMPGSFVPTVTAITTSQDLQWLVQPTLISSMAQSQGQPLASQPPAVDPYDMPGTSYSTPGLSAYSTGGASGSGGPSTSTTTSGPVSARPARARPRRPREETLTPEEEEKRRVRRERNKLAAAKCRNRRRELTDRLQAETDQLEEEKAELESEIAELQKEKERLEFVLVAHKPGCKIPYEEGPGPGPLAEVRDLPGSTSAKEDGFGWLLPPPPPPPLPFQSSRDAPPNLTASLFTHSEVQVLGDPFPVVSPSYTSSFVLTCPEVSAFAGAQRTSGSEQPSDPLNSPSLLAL
# Experiment: enhancers of mouse delta FosB DNA binding – biochemical, fluorescence polarization, TAMRA-CDK5 oligo, single point, primary screen (AID 493131);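 also: fluorescence polarization rise as delta FosB binds a TAMRA Cdk5 AP-1 oligo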
# Details: purified delta FosB, at 25 µM, active compounds read high, percent of positive-control signal above neutral wells
row,SMILES,activation
1,CC1(C)CC(=O)CC2(C1)NCC(c1ccccc1Cl)c1c2[nH]c2ccccc12 (centres undefined),-13.7%
2,Cc1ccc(SCC(=O)Nc2ccc3c(c2)OCCO3)cc1,-1.62%
3,O=C(CN1C(=O)c2cccc3cccc1c23)Nc1ccccc1,28.7% (active)
4,COc1ccccc1-n1c(=S)[nH]c2c(sc(=S)n2-c2ccc(C)cc2C)c1=O,-9.95%
5,CC(C)Cn1c(N)c(C(=O)COC(=O)CN2C(=O)C3CC=CCC3C2=O)c(=O)n(C)c1=O (centres undefined),-11.5%
6,Cc1nn(C)cc1CNC(=O)Nc1ccc(Cl)cc1,-6.86%
7,CCc1ccc(CNC(=O)C2CC(=O)N(CCc3ccc(C)cc3)C2)cc1 (centres undefined),-3.6%
8,CCCCC1N2CC3([N+](=O)[O-])CN1CC([N+](=O)[O-])(C2)C3(C)C (centres undefined),0.0626%
9,CCOc1ccc(S(=O)(=O)NCCC(=O)NCC(C)(C)N2CCOCC2)cc1,-1.62%
10,CCOc1ccccc1NC(=O)Cn1nnc(C(=O)NCc2cccs2)c1N,28.6% (active)
11,COc1ccc(C(=O)Nc2ccccc2C(=O)N2CCN(c3ccccc3)CC2)cc1,-0.701%
12,CC(=O)Nc1ccc(C(=O)CSc2nnc(Cc3ccccc3)o2)cc1,32.2% (active)
13,Cc1ccccc1CC1(CO)CCCN(Cc2ccc3c(c2)OCCO3)C1 (centres undefined),-8.09%
14,Cc1ccc(C)c(N2CCN(S(=O)(=O)c3ccc4c(c3)oc(=O)n4C)CC2)c1,-5.87%
15,Cc1ccc(NC(=O)CN2CCc3ccccc3C2)cc1C,-4.61%
16,O=c1c2ccccc2oc2nc3n(c(=O)c12)CCCS3,-28.8%
17,CCOc1ccc(S(=O)(=O)N2CCN(C(=O)c3oc4ccccc4c3C)CC2)cc1,-13.9%
18,CCOC(=O)Cc1csc(SCC(=O)NC(C)C23CC4CC(CC(C4)C2)C3)n1 (centres undefined),-21%
19,Oc1ccccc1CNc1ncc(Br)cc1Br,-0.334%
20,CCN(C(=O)CSc1nc2ccccc2n1CC)C1CCS(=O)(=O)C1 (centres undefined),-12.5%
21,COc1ccc(-n2cnnc2SCC(=O)Nc2cccc([N+](=O)[O-])c2)cc1,9.7%
22,COC(=O)c1ccc(C23CC4(C2)[C@H](CN(Cc2cccnc2)[C@@H]4c2ccccc2)C3c2ccc(Cl)nc2)cc1 (some centres undefined),23.5% (active)
23,Cc1sc2ncnc(N3CCC(C(=O)Nc4nc5ccc(Cl)cc5s4)CC3)c2c1C,43.5% (active)

row,SMILES,activation
1,OCCCNC(c1ccccc1)c1ccc(O)cc1 (centres undefined),-0.537%
2,COc1ccc(-n2c(SCC(=O)Nc3sc4c(c3C#N)CCCC4)nnc2-c2ccc(O)cc2)cc1,23.1% (active)
3,CCN1/C(=C\c2ccc3ccccc3[n+]2CC)Sc2cc(C)ccc21,54.5% (active)
4,COc1ccc(CNC(=O)C(C)n2nc(C)c3c(C)n(-c4ccccc4)nc3c2=O)c(OC)c1 (centres undefined),-16.4%
5,Cn1c(=O)oc2cc(S(=O)(=O)N3CCC(C(=O)Nc4ccc(OC(F)(F)F)cc4)CC3)ccc21,32.2% (active)
6,CCCCn1c(N)c(N(CCC(C)C)C(=O)COC(=O)c2ccc(CC)cc2)c(=O)[nH]c1=O,23.1% (active)
7,C#CCOCCOCCOCCNc1nc(N2CCN(C(=O)[C@H](CCCCN)n3cc([C@@H](N)C(C)CC)nn3)CC2)nc(N2CCN(C(=O)[C@H](Cc3ccc(O)cc3)n3cc([C@@H](N)C(C)CC)nn3)CC2)n1 (some centres undefined),15.3%
8,O=C(Cc1ccc(Cl)cc1)c1ccccc1,-2.82%
9,Cc1ccc(NC(=O)NNC(=O)c2sccc2-n2cccc2)cc1,-2.71%
10,Cc1cccc([C@@H]2[C@@H]3C(=O)N(Cc4ccccc4)C(=O)[C@@H]3[C@]3(Cc4ccc(Cl)cc4)C(=O)N(c4cccc(Cl)c4)C(=O)N23)c1,-7.94%
11,COc1ccccc1N1CCN(C(=O)c2cc(=O)c3cc(C)cc(C)c3o2)CC1,-12.4%
12,COc1ccc(NC(=O)Cn2nnc(C(=O)NCCc3ccc(OC)c(OC)c3)c2N)cc1,-1.69%
13,COc1ccc(N(C)S(=O)(=O)c2ccc3c(c2)CC(C)N3C(=O)C2CC2)c(OC)c1 (centres undefined),-12.2%
14,Cc1c[n+]([O-])ccc1[N+](=O)[O-],1.75%
15,O=C(/C(=C/c1cccc(Cl)c1)c1nc2ccccc2[nH]1)c1ccccc1,0.879%
16,Cc1sc2nc(CSCC(=O)NC3CCCCC3)[nH]c(=O)c2c1C,-10.1%
17,CCCSc1nc2sc3c(c2c(=O)n1-c1ccc(OC)cc1)CCN(C)C3,-14.7%
18,COc1cccc(N2CC(NS(=O)(=O)c3cccs3)CC2=O)c1 (centres undefined),0.171%
19,COc1ccc(C(=O)n2nc(-c3ccc(C)cc3)nc2N)cc1OC,8.05%
20,Cn1cccc1/C=C1\SC(=O)N(CC(=O)Nc2ccc(F)cc2)C1=O,30.6% (active)
21,COc1ccc(C(=O)Nc2ccccc2C(=O)N/N=C/c2ccccc2OC)cc1,38% (active)
22,O=C(Nc1ccc(S(=O)(=O)Nc2ccccn2)cc1)c1ccccc1,-2.22%
23,COc1ccc(-c2cc(=O)c3c(O)cc(O[C@@H]4O[C@H](CO[C@@H]5O[C@@H](C)[C@H](O)[C@@H](O)[C@H]5O)[C@@H](O)[C@H](O)[C@H]4O)cc3o2)cc1O,74.8% (active)

row,SMILES,activation
1,Cc1nnc(NC(=O)c2ccc3nccnc3c2)s1,1.3%
2,COc1cc2[nH]c(=O)n(CCC(=O)NC3CCN(Cc4ccccc4)CC3)c(=O)c2cc1OC,-7.1%
3,Cc1nn(CC(=O)N2CCCCC2)c(=O)c2nn(-c3ccccc3)c(C)c12,-5.62%
4,O=C(NN=Cc1ccccc1O)NN=Cc1ccccc1O,8.66%
5,COc1cccc(/C=C2\Sc3ccc(C(=O)NCC4CCCO4)cc3N(C)C2=O)c1 (centres undefined),0.556%
6,O=C(COc1coc(CN2CCN(c3ccccc3)CC2)cc1=O)N1CCc2ccccc21,-7.12%
7,Fc1ccccc1N=C1Nc2cccc3cccc1c23,3.8%
8,COc1ccc(Br)cc1C(=O)NC(=S)Nc1cc(-c2nc3ccccc3[nH]2)ccc1C,30.2% (active)
9,C/C(=C\C(=O)c1cccnc1)Nc1ccc(C)c(C)c1,-1.12%
10,Cc1oc(CC(C)C)c(CN2CCCC2)c1C(=O)O,4.27%
11,Cc1ccc(C(=O)NNC(=O)c2ccc3c(c2)OCCO3)cc1,-13%
12,CCCOc1ccc(C(=O)CCC(=O)OC(C)C(=O)Nc2ccc(NC(C)=O)cc2)cc1 (centres undefined),11.5%
13,COC(=O)c1ccc2ccccc2c1OC1OC(CO)C(O)C(O)C1NC(C)=O (centres undefined),-0.206%
14,COc1cccc(CNC(=O)c2cccnc2Sc2ccc(Cl)cc2)c1,-12%
15,Cc1ccc(C)c(S(=O)(=O)N(C)c2ccc(OC(=O)C3CCN(C(=O)c4ccc(F)cc4)CC3)cc2)c1,-7.71%
16,Cc1ccc2c(c1)C1CN(C)CCC1N2S(=O)(=O)c1cccc(F)c1 (centres undefined),1.55%
17,O=C(c1cccc(N2CCCC2=O)c1)N1CCOCC1,-2.25%
18,Cc1ccc(/C=N/NC(=O)COc2ccccc2-c2ccccc2)cc1,2.13%
19,Nc1ccc(C(=O)OCC(=O)NC2CCCc3ccccc32)cc1[N+](=O)[O-] (centres undefined),35.5% (active)
20,CS(=O)(=O)N(CC(=O)NCc1ccco1)c1ccc2c(c1)OCO2,2.32%
21,Cc1nonc1NC(=O)CSc1nc2ccccc2cc1C#N,5.77%
22,O=C(NCc1ccco1)c1cc2sccc2n1Cc1ccc(F)cc1,-6.3%
23,Cc1ccc(S(=O)(=O)NCc2ccc(C(=O)NC3CCC(C)CC3)cc2)cc1 (centres undefined),1.88%

row,SMILES,activation
1,COC(=O)c1nc2n(n1)C(c1ccc([N+](=O)[O-])cc1)C(C(=O)Nc1ccc(Cl)cc1)=C(C)N2 (centres undefined),34.5% (active)
2,CN(CC(=O)Nc1ccc(Cl)cc1)C(=O)c1ccc(COc2ccccc2)cc1,-1.5%
3,COc1ccc(CCN(C)C(=O)C23CC4CC(CC(Cl)(C4)C2)C3)cc1OC,-11.5%
4,Cc1ccc(NC(=O)C(CC(=O)O)C2CCCO2)c(C)c1 (centres undefined),-0.253%
5,O=C(NC(=S)Nc1ccc(NC(=O)c2cccs2)cc1)c1ccc([N+](=O)[O-])cc1,-0.174%
6,Cc1cccc(OCC(O)CN2CCN(CCN3C(=O)c4cccc5cccc(c45)C3=O)CC2)c1C (centres undefined),62.2% (active)
7,CCOc1cc(NC(=O)c2ccccc2C(=O)O)c(OCC)cc1NC(=O)c1ccccc1F,-3.46%
8,COc1ccc2[nH]c(C(=O)N/N=C/c3cc(OC)c(OC)c(OC)c3)cc2c1,-21.6%
9,COc1ccc(OCC(O)CN(C)C(=O)C(C)Oc2ccccc2)cc1 (centres undefined),4.24%
10,CN(C)C(=O)CSc1n[nH]c(-c2ccco2)n1,7.7%
11,Cc1ccc(C(C)C)c(OCCSc2nc3ccccc3n2CC(=O)O)c1,-20.9%
12,COc1ccc(S(=O)(=O)N2CCCCC2)cc1NC(=O)c1cc([N+](=O)[O-])ccc1N1CCOCC1,5.22%
13,O=C(NN=Cc1ccccc1)c1ccccc1,-3.35%
14,COc1ccc(OC)c(-n2c(=S)[nH]c3cc(C(=O)N4CCCCC4)ccc3c2=O)c1,0.446%
15,COc1ccc([N+](=O)[O-])cc1N(CC(O)Cn1nnc2ccccc21)S(=O)(=O)c1ccc(C)cc1 (centres undefined),-8.08%
16,Cc1ccc(OCC(=O)Nc2ccccc2C(=O)NC2CC2)cc1C,36.7% (active)
17,O=C(CN1CCN(S(=O)(=O)c2ccc(Cl)s2)CC1)N1CCCCC1,-6.89%
18,C=CCc1ccccc1OCC(O)CN1CCN(CCO)CC1 (centres undefined),-2.68%
19,CN(C)CC(O)COc1ccc(C(C)(C)c2ccc(OCC(O)CN(C)C)cc2)cc1 (centres undefined),20% (active)
20,O=C(CN1CCN(c2ccc(Cl)cc2)CC1)c1ccccc1,1.64%
